# Data published in PubChem BioAssay AID501 (PCMD, 2006).
# Screen size: about 62,000 compounds; about 35 (0.06%) were called active. The full list was thinned out, with actives kept by preference. Unmarked numbers belong to inactive results. No stated cut-off is given here; in the data, active means inhibition above about 32% (passing the limit was not always enough); inconclusive means no clear call, values can overlap the other calls.
# Biological target: Cathepsin S (Homo sapiens) (UniProt P25774)
# Assay: inhibitors of human cathepsin S, biochemical, compound mixtures (AID 501);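 further: 0% = enzyme without compound and 100% = blank without enzyme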
# Conditions: recombinant cathepsin S, AMC dipeptide fluorescence, pooled mixtures; hits give high values;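 tested at 5 µM per compound within 10-compound mixtures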
# Sequence of Cathepsin S (Homo sapiens) (P25774 115-331 limits assumed): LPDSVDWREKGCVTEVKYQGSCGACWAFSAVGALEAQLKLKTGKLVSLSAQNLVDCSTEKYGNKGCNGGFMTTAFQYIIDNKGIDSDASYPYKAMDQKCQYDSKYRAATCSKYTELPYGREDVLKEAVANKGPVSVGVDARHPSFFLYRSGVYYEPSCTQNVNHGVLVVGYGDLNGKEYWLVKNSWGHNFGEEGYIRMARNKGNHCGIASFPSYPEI
row,Compound,inhibition
1,CCOC(=O)c1c(C)c(C(=O)NCCc2ccc(S(N)(=O)=O)cc2)c(C)n1CC,-0.765%
2,COC(=O)C1(S(=O)(=O)C2(C(=O)OC)CCCC2)CCCC1,-5.82%
3,CCN(CCCCOC(=O)c1ccc(OC)c(OC)c1)C(C)Cc1ccc(OC)cc1 (stereo not drawn),14.3%
4,CCOC(=O)CNC(=O)CSc1nnc(COc2ccc(Cl)cc2)n1CC,17%
5,COC(=O)c1ccc(NC(=O)CN(c2ccc(C)cc2)S(=O)(=O)c2c(C)n[nH]c2C)cc1,-7.46%
6,O=C(Cn1nnc(-c2ccccc2)n1)NCc1ccccc1,3.11%
7,CC(NC(=O)CN1CCN(Cc2ccc(Cl)cc2)C1=O)c1ccc2c(c1)OCCO2 (stereo not drawn),55.3%
8,O=C(NCc1ccccn1)Nc1ccc(F)cc1,17.6%
9,Cn1cnc2c1c(=O)n(Cc1c(Cl)cccc1Cl)c(=O)n2C,-2.21%
10,COCCCn1c(CCC(=O)O)ccc1-c1ccc(F)cc1,-19.4%
11,Cc1c2cnn(-c3ccccc3)c(=O)c2c(C)n1CCCC(=O)N1CCN(C)CC1,-3.9%
12,CCOc1ccc(OCC)c(NC(=O)CN(C)S(=O)(=O)c2cccc3nsnc23)c1,-22.2%
13,CC(=O)NCCc1ccc(S(=O)(=O)N(C)C2CCS(=O)(=O)C2)cc1 (stereo not drawn),30%
14,CC1=C(C(=O)OCc2ccccc2)C(c2ccco2)n2ncnc2N1 (stereo not drawn),6.81%
15,Fc1ccc2[nH]c3c(N4CCN(Cc5ccc6c(c5)OCO6)CC4)ncnc3c2c1,-6.06%
16,CCN(CC)S(=O)(=O)c1ccc(NC(=O)CN(c2cccc(F)c2)S(C)(=O)=O)cc1,-8.46%
17,Cc1nnc(C)n1/N=C/c1ccc(C(C)C)cc1,5.16%
18,C=CCN1C(=O)C(O)(CC(=O)c2ccc(Cl)cc2)c2ccccc21 (stereo not drawn),-18%
19,CCOc1ccc(CC(=O)Nc2ccc(S(=O)(=O)Nc3cc(C)on3)cc2)cc1OCC,-4.34%
20,O=C(O)C1C2C=CC(C2)C1C(=O)N1CCN(CCO)CC1 (stereo not drawn),3.18%
21,Cc1noc(NS(=O)(=O)c2ccc(N3CC(O)=C(c4ccccc4)C3=N)cc2)c1C,-12.9%
22,O=C(C1CCN(c2nnc(-n3cccc3)s2)CC1)N1CCc2ccccc2C1,4.27%
23,COc1cc2ccccc2cc1C(=O)Nc1ccc(S(=O)(=O)Nc2cc(C)on2)cc1,-7.28%

row,Compound,inhibition
1,O=C(CCCn1c(=O)[nH]c2cc(Cl)ccc2c1=O)NCCN1CCN(c2ccccc2)CC1,13.6%
2,Cc1nnc(N(Cc2ccco2)C(=O)c2ccno2)s1,-4.35%
3,CCOc1ccc(NC(=O)CSc2nc3c(c(=O)n2-c2ccccc2OC)SCC3)cc1,-11.1%
4,COc1ccc(N(CC(=O)NC2CCCCCCC2)S(=O)(=O)c2c(C)nn(C)c2C)cc1,-2.48%
5,CCC(C)n1[nH]c(=O)c2c(C)cc(C)nc21 (stereo not drawn),12.4%
6,Cc1ccc(-c2noc(CSc3nnc(-c4ccccc4)n3C)n2)cc1,-4.08%
7,Cn1c(C(=O)NCCN2CCc3ccccc3C2)cc2c(=O)[nH]c3ccccc3c21,45.6% (active)
8,Nc1nnc(C2CCCC2)s1,14.3%
9,COC(=O)CN(c1nc(C)c(Cl)c(OC)n1)S(=O)(=O)c1ccc(C)cc1,3.91%
10,CC(C)NS(=O)(=O)c1ccc(OCC(=O)Nc2ccc3c(c2)OCCO3)cc1,22.9%
11,N#Cc1nc(N)nc(N(c2ccccc2)c2ccccc2)n1,49.2% (active)
12,COc1cc(Cl)cc(C2NC(=O)NC(C)=C2C(=O)NCc2ccccc2)c1O (stereo not drawn),7.15%
13,CC(C)Nc1nc(N(c2ccccc2)c2ccccc2)nc(-n2ccnc2)n1,-8.9%
14,CCN(CC)P(=O)(/C(Cl)=C\Nc1c(C)n(C)n(-c2ccccc2)c1=O)N(CC)CC,0.845%
15,COC(=O)c1[nH]c2ccccc2c1NC(=O)CN1CCCc2ccccc21,15.9%
16,Cn1c(C(=O)NCCCN2CCN(c3cccc(Cl)c3)CC2)cc2c(=O)n(C)c3ccccc3c21,33% (active)
17,CC1(C)Cc2ccccc2-c2nnc(-c3cccc(O)c3)n21,-3.6%
18,CSCC[C@H](NC(=O)NCCc1ccc(F)cc1)C(=O)O,-4.51%
19,COc1ccccc1N1CCN(c2nc3ccccc3n3nnnc23)CC1,8.24%
20,Cn1c(=NC(=O)CSCC(=O)N2CCOCC2)sc2ccccc21,14.7%
21,Cn1c(C(=O)NCCc2ccsc2)cc2c(=O)n(C)c3ccccc3c21,-2.9%
22,COc1ccc(-c2csc(N3CCN(Cc4ccc5c(c4)OCO5)CC3)n2)cc1,-3.99%
23,CN1CCN(Cc2c(O)ccc3c2oc(=O)c2ccccc23)CC1,6.08%

row,Compound,inhibition
1,NC(=O)c1ccsc1NC(=O)c1ccco1,7.91%
2,CCOC(=O)C(C)Oc1cccc2c(=O)n(CC(=O)N3CCc4ccccc43)ccc12 (stereo not drawn),-6.21%
3,Cc1ccc(C(=O)NCC(=O)O)cc1S(=O)(=O)N1CCCCC1,-10.7%
4,CC12COC3(C(=O)Nc4ccc(Cl)cn4)CC1CCC32C (stereo not drawn),-6.89%
5,CC(C)N1C(=O)C2C(C(=O)NC3CCCCC3)C3C=CC2(O3)C1C(=O)NC1CCCC1 (stereo not drawn),-8.37%
6,Cn1c(=NC(=O)CSCC(=O)N2CCCCC2)sc2ccccc21,6.42%
7,COc1cccc(-c2nc3n(n2)C(c2ccccc2Cl)C(C(N)=O)=C(C)N3)c1 (stereo not drawn),-4.19%
8,CCOc1cc(C(=O)Nc2ncccn2)cc(OCC)c1OCC,31.7%
9,Cc1cc(C(F)(F)F)nn1-c1nc(-c2ccco2)cc(C(F)(F)F)n1,7.66%
10,O=C(NCCCN1CCOCC1)c1cc(-c2ccc(Cl)cc2)on1,-0.13%
11,C#CCN1CC(C)/C(=N/O)CC1C (stereo not drawn),-8.55%
12,Cc1ccc(NC(=O)CS(=O)CC(=O)N(c2ccccc2)C(C)C(=O)NC2CCCC2)cc1 (stereo not drawn),-27.8%
13,CCc1nnc(NC(=O)CSc2nnc(-c3ccncc3)n2Cc2ccccc2)s1,15.4%
14,COC(CCN(C)C)(c1ccccc1)c1ccccc1,-4.38%
15,CCOc1ccc2[nH]c(=O)c(CN(Cc3nnnn3Cc3ccccc3)CC3CCCO3)cc2c1 (stereo not drawn),6.16%
16,COc1ccc(C(=O)Cn2nnc(-c3ccc(N4CCOCC4)cc3)n2)cc1OC,8.22%
17,Cc1ccc(S(=O)(=O)N2CCCC2C(=O)NCc2ccco2)cc1 (stereo not drawn),12.5%
18,CC1(C)CC(=O)C(C=NCc2cccnc2)=C(O)C1,-6.24%
19,CCOC(=O)CSc1nccc(N(C)C)c1C#N,14.4%
20,Cc1cccc(N2CCN(C(c3ccccc3)c3nnnn3CC3CCCO3)CC2)c1C (stereo not drawn),6.28%
21,Cc1cccc(N2CCN(C(=O)C3CCN(S(=O)(=O)c4cnc[nH]4)CC3)CC2)c1C,-2.09%
22,COc1ccc(C(c2nnnn2Cc2cccs2)N2CCN(c3ccccc3)CC2)cc1OC (stereo not drawn),-6.06%
23,CCn1ncc(Br)c1C(=O)Nc1cc(C)ccc1F,6.74%

row,Compound,inhibition
1,Cc1ccc2c(c1)N(C(=O)CCC(=O)N1CCc3ccccc3C1)CCO2,-12.7%
2,Cc1ccc(-c2nc(CS(=O)CC(=O)N3CCN(c4ncccn4)CC3)c(C)o2)cc1 (stereo not drawn),7.31%
3,CCOC(=O)C1(c2ccccc2)NC(c2ccc(N(C)C)cc2)C2C(=O)N(C)C(=O)C21 (stereo not drawn),12.2%
4,CCn1c(=O)cc(O)c2ccccc21,9.68%
5,COc1cc(C(=O)N(Cc2ccc(N(C)C)cc2)C2CCS(=O)(=O)C2)cc(OC)c1OC (stereo not drawn),0.64%
6,CC(=O)c1cnc(Nc2nc(C)c3cc(C)ccc3n2)nc1C,-5.6%
7,CCCc1nc(-c2ccccc2O)n(-c2ccccc2)n1,-4.97%
8,Cc1cc(Cl)ccc1N1C(=O)CC(SCCC(=O)O)C1=O (stereo not drawn),1.91%
9,CCn1c(=O)cc(OCC(=O)NCCCN2CCN(c3cccc(Cl)c3)CC2)c2ccccc21,4.46%
10,Cc1cc(N2CCCC2=O)cc(C)c1S(N)(=O)=O,14%
11,O=C(O)c1ccc(-n2cccc2)cc1O,5.17%
12,CC(C)n1c(C(O)c2ccccc2)nc2ccccc21 (stereo not drawn),-7.12%
13,C=C(C)Cn1c(N2CCCC2)nc2c1c(=O)[nH]c(=O)n2C,-0.005%
14,O=C(NCc1ccco1)c1ccc(CS(=O)(=O)Cc2ccc(F)cc2)o1,-5.21%
15,COc1ccc(-c2cc3n(n2)CCc2nc4ccccc4n2-3)cc1,-5.35%
16,Cc1ccsc1CNn1cnnc1SCc1ccccc1F,-4.25%
17,Cc1cc(Nc2cccc(C)c2C)n2ncnc2n1,-1.92%
18,CCc1ccccc1NC(=O)c1cccs1,8.09%
19,O=C(C1CCCO1)N(Cc1ccccc1)c1ccccc1 (stereo not drawn),-2.27%
20,Cc1c(-c2nn(C)c(=O)c3ccccc23)oc2ccc(F)cc2c1=O,21.9%
21,CC(=O)Nc1ccc(-c2cn3cccnc3n2)cc1,-4.08%
22,C=CCNC(=O)C1CC=CCC1C(=O)O (stereo not drawn),-2.51%
23,CCCCSc1nnc(-c2ccc(C)cc2)o1,0.235%

row,Compound,inhibition
1,CSCCC(NS(=O)(=O)/C=C/c1ccccc1)C(=O)N1CCC(C)CC1 (stereo not drawn),-1.31%
2,CCc1cc2c(=O)c(-c3ccon3)c(N)oc2cc1OC,-1.48%
3,CCOC(=O)CSc1nnc(CNc2ccc(F)cc2)o1,-5.03%
4,Cc1cc(=O)[nH]c(SCC(=O)N2c3ccccc3CC2C)n1 (stereo not drawn),33.4%
5,FC(F)Oc1ccccc1C1CC(c2ccc(Br)s2)Nc2ncnn21 (stereo not drawn),1.68%
6,Cc1ccc(C(=O)NCC2CCCO2)o1 (stereo not drawn),0.56%
7,COc1cccc(N(CC(=O)NC2CCCC2)C(=O)Cn2nnc(-c3ccc(C)cc3)n2)c1,-32.1%
8,COc1ccccc1C(=O)N1CCN=C1SCc1cccnc1,3.41%
9,CC1CC(c2ccccc2)n2nc(NC(=O)c3cccs3)nc2N1 (stereo not drawn),7.8%
10,CCOC(=O)c1sc(=S)n2c1[nH]c(=O)c1ccc(C(=O)OC)cc12,-0.96%
11,COc1ccc(-n2ncc3c(N4CCc5ccccc54)ncnc32)cc1,-6.55%
12,CCOC(=O)c1c(C)[nH]c(C)c1C(=O)CSc1nc(N)cc(N)n1,5.32%
13,Cn1c(=O)[nH]c(=O)c2c1nc(CN(Cc1ccccc1)Cc1ccccc1)n2CCN1CCOCC1,2.01%
14,O=C(CN(c1ccc2c(c1)OCCO2)S(=O)(=O)c1ccccc1)Nc1ccc2c(c1)OCO2,8.94%
15,O=C(CC(NS(=O)(=O)c1ccc(Cl)cc1)c1ccco1)NC1CCCC1 (stereo not drawn),-2.72%
16,CCCNS(=O)(=O)c1ccc(CCC(=O)NCc2cccnc2)cc1,-3.48%
17,CCOC(=O)C1=C(CNC2CCCCC2)NC(=O)NC1c1cc(C)ccc1C (stereo not drawn),-0.495%
18,CC1CCCC(C)N1CCCNC(=O)c1cc2c(=O)n(C)c3ccccc3c2n1C (stereo not drawn),7.08%
19,O=C(c1ccc(S(=O)(=O)N2CCOCC2)cc1)N1CCN(c2ccccc2)CC1,-24.7%
20,CCCCc1cc(=O)oc2cc(C)cc(OCc3nn[nH]n3)c12,1.43%
21,O=C(c1ccc2c(c1)C(=O)N(c1ccc(Cl)cc1)C2=O)N1CCN(c2ccccn2)CC1,2.28%
